Assay results taken from PubChem BioAssay (NCI).
Compounds without any hit were thinned out: in the full panel of roughly 83,000, 20% have a hit.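 Results are percent growth after 48 hours of single-concentration exposure. 100 means growth as in untreated cells, lower positive values show inhibition; negative values down to -100 show cell death.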 The source made the active and inactive calls. The calls were made as follows: active = growth percent below 10; inactive = the rest.

What follows are compounds tested on HL-60(TB) leukemia (assay: NCI-60 one-dose screen, 48 h (100 = growth as untreated, 0 = no growth, -100 = all killed)). Conditions: 10 µM unless noted.

Q: COCCNC(=O)Cc1cc(-c2ccc(Cl)cc2)n(-c2ccccc2)c1C was tested. Which growth did it give?
A: The growth was 66.4% (inactive).

Q: Which growth does the source give for Cc1c(O)c(O)cc2c3c(oc12)CC(c1ccc2c(c1)OCO2)CC3=O (centres undefined) here?
A: Its growth is 73.7% (inactive).

Q: For O=C1c2[nH]cc(CN[C@@H]3CCCN3)c2C(=O)c2c1c(O)c1ccccc1c2O, which growth is on record?
A: Its growth is -73% (active).

Q: For CCN(CC)CCCCCNc1cc(OC(=O)c2ccc(Cl)cc2)cc2cccnc12, which growth is on record?
A: The growth was 6.96% (active).

Q: Which growth does the source give for CSc1nc(-c2ccco2)c2c(N)[nH]nc2n1 here?
A: The growth was 82.9% (inactive).

Q: How did the growth turn out when COc1ccc(C(=O)CSc2nc(-c3cc(OC)ccc3OC)cc(-c3ccc(OC)cc3)c2C#N)cc1 was run?
A: The growth was 98.3% (inactive).

Q: NC(=O)c1c(NC(=O)/C=C/c2cccs2)sc2c1CCC(=O)C2 was tested. Which growth did it give?
A: The growth was 2.8% (active).

Q: For O=C(c1ccccc1)c1cccc(C(Br)Br)c1, which growth is on record?
A: The growth was 87.6% (inactive).

Q: With CC(=O)Nc1ccc2nc3ccc(NC(C)=O)cc3[n+](-c3ccccc3)c2c1 as the compound, how does the growth read?
A: Its growth is 4% (active).

Q: How did the growth turn out when O=C(NCCCO)c1cc(Cl)ccc1O was run?
A: The growth was -13.5% (active).

Q: Which growth does the source give for CCCCO[C@@H]1C=C2[C@H]3CC(C)(C)C(=O)C[C@]3(C(=O)O[C@@H]3O[C@H](CO[C@@H]4O[C@H](CO)[C@@H](OC5OC(C)C(O)C(O)C5O)[C@H](O)[C@H]4O)[C@@H](O)[C@H](O)[C@H]3O)CC[C@@]2(C)[C@]2(C)CC[C@H]3C(C)(C)C(=O)CC[C@]3(C)[C@@H]12 (some centres undefined) here?
A: Its growth is 49.2% (inactive).

Q: How did the growth turn out when COc1cc(NC(=O)c2sc3nc4c(cc3c2N)C(O)CCC4)cc(OC)c1 (centres undefined) was run?
A: The growth was 73.2% (inactive).

Q: NS(=O)(=O)c1ccc(CCn2c(SCC(=O)c3ccc(Cl)cc3)nc3ccccc3c2=O)cc1 was tested. Which growth did it give?
A: The growth was 95.5% (inactive).

Q: How did the growth turn out when C=C(C[n+]1ccccc1)[C@@H]1CC[C@]2(C(=O)OC)CC[C@]3(C)[C@H](CC[C@@H]4[C@@]5(C)CC[C@H](O)C(C)(C)[C@@H]5CC[C@]43C)[C@@H]12 was run?
A: The growth was 93.5% (inactive).

Q: How did the growth turn out when COc1ccc(NC(=O)n2nc(/C=C\c3ccc(O)c(OC)c3)cc2/C=C\c2ccc(O)c(OC)c2)cc1 was run?
A: Its growth is 5.32% (active).

Q: For CN1c2ccccc2C(C)(C)C12C=Cc1cc(O)ccc1O2 (centres undefined), which growth is on record?
A: Its growth is -30.1% (active).

Q: How did the growth turn out when CCCCOCC(=O)NC(NP(=O)(N(C)C)N(C)C)C(Cl)(Cl)Cl (centres undefined) was run?
A: Its growth is 100% (inactive).

Q: Which growth does the source give for COC(=O)c1ccc(-n2cc(CCCOS(=O)(=O)c3ccc(F)cc3)nn2)cc1 here?
A: Its growth is 99.6% (inactive).

Q: For CCN1C(=O)N(CC)C2C1NN=c1s/c(=C3\C(=O)N(CCc4ccccc4)c4ccccc43)c(=O)n12 (centres undefined), which growth is on record?
A: Its growth is -46.1% (active).

Q: With CO[C@H]1NC(=O)N(S(=O)(=O)c2ccc(Cl)cc2)[C@@H]1OC as the compound, how does the growth read?
A: Its growth is 105% (inactive).

Q: COc1ccc(-c2csc(NC(=O)c3cc(OC)c(OC)c(OC)c3)n2)cc1 was tested. Which growth did it give?
A: The growth was 102% (inactive).

Q: How did the growth turn out when CC(O)CN(CC(C)O)c1ccc2c(c1)Cc1cc([N+](=O)[O-])ccc1-2 (centres undefined) was run?
A: Its growth is 74.5% (inactive).

Q: For Nc1ccc(S(=O)(=O)O)c2cc(S(=O)(=O)O)cc(O)c12, which growth is on record?
A: The growth was 99.2% (inactive).

Q: O=S(=O)(NCCNc1cc(-c2cn(-c3ccccc3)nc2-c2cccc(O)c2)ccn1)c1ccccc1 was tested. Which growth did it give?
A: Its growth is 33.9% (inactive).

Q: Which growth does the source give for c1ccc(-c2cn3c(ccc4ccccc43)n2)cc1 here?
A: Its growth is 24.4% (inactive).

Q: O=C(N/N=C\c1ccccc1S(=O)(=O)O)N/N=C/c1ccccc1S(=O)(=O)O was tested. Which growth did it give?
A: Its growth is 91.7% (inactive).

Q: How did the growth turn out when CC(=O)c1c[nH]c2ccc(-c3ccnc(Nc4ccc(NC(=O)C5CCCC5)c(CN5CCOCC5)c4)n3)cc12 was run?
A: Its growth is -31.5% (active).

Q: For CC1Cc2c(ncnc2-n2cnc3ccccc32)N(C)c2ccccc21 (centres undefined), which growth is on record?
A: The growth was 15.9% (inactive).

Q: Which growth does the source give for O=S(=O)(Nc1ccc(F)cc1)c1ccc(-c2cnc(C3CC3)o2)cc1 here?
A: Its growth is -28.1% (active).

Q: Which growth does the source give for C=C1C(=O)O[C@H]2[C@H]1CC/C(CNC(=O)c1cc3ccccc3[nH]1)=C\CC[C@@]1(C)O[C@@H]21 here?
A: The growth was -41.5% (active).

Q: CCN(CC)c1ccc(C(=C2C=CC(=[N+](CC)Cc3cccc(S(=O)(=O)O)c3)C=C2)c2ccc(N(CC)Cc3cccc(S(=O)(=O)O)c3)cc2)cc1 was tested. Which growth did it give?
A: The growth was -22.2% (active).

Q: How did the growth turn out when CCCCCO/N=C\c1c2c(O)c3c(O)c(C)c4c(c3c1O)C(=O)C(C)(O/C=C\C(OC)C(C)C(OC(C)=O)C(C)C(O)C(C)C(O)C(C)/C=C\C=C(\C)C(=O)N2)O4 (centres undefined) was run?
A: Its growth is -6.96% (active).

Q: With Oc1ccccc1C=Nc1ccccc1N=Cc1ccccc1O.[Cu+2] as the compound, how does the growth read?
A: Its growth is 55.8% (inactive).

Q: With Cc1nn(-c2ccccc2)c(Oc2ccccc2)c1/C=N/NC(=O)Cn1c(=O)sc2ccccc21 as the compound, how does the growth read?
A: Its growth is 5.9% (active).
